This is a sample that favours compounds with a hit; in the whole collection about 3.9% have one here.
SARS 3CLpro inh: SARS-CoV 3CLpro protease inhibition; recombinant SARS-CoV 3CLpro, quenched FRET peptide cleavage; inhibition, % at 6 µM; 290,000 compounds, 0.14% hits; AID 1706; in the data active means inhibition above about 12%
CCHF vOTU inh: CCHFV vOTU protease inhibition | inhibition, % at 11.5 µM | 370,000 compounds, 0.55% hits | Pep-AMC fluorescence | AID 651958; in the data active means inhibition above about 30%
Autofluor counter: compound fluorescence in toxin protease inhibitor counterscreen; 360,000 compounds, 3.1% hits; fluorescence intensity (concentration not given with the values); compound autofluorescence counterscreen, microsphere flow cytometry; hits give high values; in the data active means fluorescence intensity above about 16000; inconclusive means no clear call, values can overlap the other calls
BoNT F protease: BoNT F light chain protease inhibition | Multiplex microsphere protease cleavage assay, flow cytometry | inhibition, % at 10 µM | 360,000 compounds, 0.22% hits | AID 588497; in the data active means inhibition above about 35%, passing the limit was not always enough; inconclusive means no clear call, values can overlap the other calls
Anthrax LF inh2: anthrax lethal factor protease inhibition. AID 588501. inhibition, % at 10 µM. 360,000 compounds, 0.12% hits. multiplex microsphere protease cleavage assay, LF
BoNT-A LC inh2: BoNT A light chain protease inhibition. multiplex microsphere protease substrate cleavage, flow cytometry. inhibition, % at 10 µM. 360,000 compounds, 0.17% hits. AID 588499
Large screens that a line does not name were inactive. Unless noted, no stated cut-off is given here; in the data, active means inhibition above about 30%; inconclusive means no clear call, values can overlap the other calls; inactive means below that.

COc1ccc2cc3[n+](cc2c1O)CCc1cc2c(cc1-3)OCO2	CCHF vOTU inh 101 (no result: SARS 3CLpro inh)
O=C(CCCN1C(=O)c2ccccc2C1=O)Nc1ccc(S(=O)(=O)N2CCCCC2)cc1	none
O=C(CSCC(=O)N1CCCCC1)OCC(=O)c1c[nH]c2ccccc12	Anthrax LF inh2 47, BoNT-A LC inh2 33
O=C(Nc1ccccc1)C1Cc2ccccc2CN1C(=O)c1ccco1 (centres undefined)	none
COc1cccc(-c2nnc(-c3ccccc3[N+](=O)[O-])o2)c1	none
Cc1cnc(NC(=O)Cc2ccc(C)c(C)c2)s1	none
CS(=O)(=O)c1nc2ccccc2n1Cc1ccccc1	Autofluor counter 23807
Cc1c2c(cc3c1[nH]c1ccccc13)C=NCC2	Autofluor counter 21778 (no result: SARS 3CLpro inh)
Cc1c(Cc2ccccc2)c(=O)oc2cc(OCC(=O)NCC(O)c3ccccc3)ccc12 (centres undefined)	none
COc1cccc(-c2nn(-c3ccc(C)cc3)cc2C(=O)N2CCN(C3CCS(=O)(=O)C3)CC2)c1 (centres undefined)	none (no result: SARS 3CLpro inh)
CCOC(=O)N1CCN(C(=O)CN(Cc2ccccc2)S(C)(=O)=O)CC1	none
COc1ccc2c(c1)CCc1c(C(=O)Nc3ccc(OC)c(OC)c3)noc1-2	Autofluor counter 20591
O=C(NCCc1ccccc1)c1ccccc1F	none
CCOc1ccc(C(=S)N2CCCC2)cc1OC	none
C[C@H]1/C=C/CC(=O)N[C@@H](c2ccccc2)[C@@H](C)/C=C/CC(=O)N[C@H]1c1ccccc1	none (no result: SARS 3CLpro inh, Autofluor counter, BoNT F protease, Anthrax LF inh2, BoNT-A LC inh2)
Cc1occc1C(=O)O/N=C(\N)c1ccc(Cl)cc1	BoNT F protease 40
CN(C)C(=O)c1noc2cc([N+](=O)[O-])ccc12	Autofluor counter 16570
Cc1cccc(NC(=O)c2cc(NC(=O)CCCC(=O)O)ccc2Cl)n1	Autofluor counter 23857
N#Cc1cccc(NC(=O)CSc2ccc3c4c(cccc24)C(=O)c2ccccc2-3)c1	BoNT F protease 43, BoNT-A LC inh2 44
COc1cc(CNCc2cc(OC)ccc2OC)cc(OC)c1	none
COC(=O)COc1nsnc1N1CCOCC1	Autofluor counter 24961
CCC1(C)COC2(OC1)C(=O)Nc1ccccc12 (centres undefined)	Autofluor counter 20257
Cc1ccc(OCc2nnc(SCC(=O)Nc3ccc4c(c3)OCO4)n2Cc2ccco2)cc1	none (no result: SARS 3CLpro inh, Autofluor counter, BoNT F protease, Anthrax LF inh2, BoNT-A LC inh2)
Cc1ccc(-c2csc3nc(C)n(N)c(=O)c23)o1	Autofluor counter 22183, BoNT-A LC inh2 inconclusive
O=C(O)c1ccc(COc2ccccc2Cl)cc1	none
CCc1nc(N)c(C#N)c(-c2cccnc2)c1C	Autofluor counter 17121
O=C1CC(C(=O)Nc2ccccc2)C2(CCCC2)O1 (centres undefined)	none
COc1ccc(/C=C/C(=O)Nc2cccc(S(=O)(=O)N3CCCC3)c2)cc1OC	none
CC(C)CC(NC(=O)CC12CC3CC(CC(C3)C1)C2)C(=O)NC1=NCCS1 (centres undefined)	none
N#Cc1cc(C#N)c(N2CCN(c3ccccn3)CC2)nc1N	Autofluor counter 23218
Nc1nc(NCc2ccccc2)nc(Nc2cccc(F)c2)c1[N+](=O)[O-]	Autofluor counter 22824
CC1=C(C#N)C(c2ccccc2)C2=C(N1)c1ccccc1C2=O (centres undefined)	none
COc1ccc(NC(=O)CN(C)C(=O)Cc2n[nH]c(=O)c3ccccc23)cc1	none (no result: SARS 3CLpro inh)
Cc1ccc(C)c(NC(=S)NNC(=O)c2ccc(Br)o2)c1	Autofluor counter 21935
CCCn1c(SCC(=O)N2CCc3ccccc3C2)nc2c1c(=O)n(C)c(=O)n2C	Autofluor counter 23593
Cc1nnc(NC(=O)CSc2nc3c(c(=O)n(C)c(=O)n3C)n2C(C)C)s1	none
CCCn1nnc(NC(=O)COc2ccc(Cl)cc2)n1	none
CC(C)(Oc1cccc2ccccc12)C(=O)O	Autofluor counter 17702
CCOC1=C2[C@@H](CN(S(=O)(=O)c3ccc(C)cc3)[C@H]2c2cccc3ccccc23)[C@H]2C(=O)N(CC)C(=O)[C@H]2C1	none (no result: SARS 3CLpro inh)
CCCc1cc(=O)[nH]c(SCc2cccc(C)c2)n1	Autofluor counter 23596, BoNT-A LC inh2 inconclusive
O=C(c1cc(=O)[nH]c2ccccc12)N1CCN(c2ccc([N+](=O)[O-])cc2)CC1	none
CCCc1cc(=O)[nH]c(SCc2ccccc2)n1	none
CC(C)Oc1ccc(C(CC(=O)NCc2ccco2)c2ccccc2)cc1 (centres undefined)	Autofluor counter 16645
Nc1cccc2nsnc12	BoNT F protease inconclusive
COc1ccc(CCn2c(=S)[nH]c3cc(C(=O)NCc4ccco4)ccc3c2=O)cc1OC	Autofluor counter 20732 (no result: CCHF vOTU inh)
COc1cccc(CNn2cnnc2)c1OCc1ccc(F)cc1	none
CCOC(=O)C1CCN(Cc2ccc(C(=O)OC)cc2)CC1	Autofluor counter 23791 (no result: CCHF vOTU inh)
COc1ccc(C2=Nn3c(nnc3-c3ccccn3)SC2)cc1OC	Autofluor counter 22882, BoNT-A LC inh2 inconclusive
COc1ccc2c(c1)CCCN2C(=O)C1CCCN(S(=O)(=O)c2ccc(C)c(C)c2)C1 (centres undefined)	none (no result: SARS 3CLpro inh, Autofluor counter, BoNT F protease, Anthrax LF inh2, BoNT-A LC inh2)
Cn1cnnc1SCC(=O)Nc1ccc2nc(SCc3ccccc3Cl)sc2c1	Autofluor counter 25037, BoNT-A LC inh2 inconclusive
CCOC(=O)Oc1ccc2c(=O)c(Oc3cccc(C)c3)coc2c1	none
COc1ccc(N2C(=O)CC(N3CCC(O)(c4ccc(Cl)cc4)CC3)C2=O)cc1 (centres undefined)	Autofluor counter 16898, BoNT-A LC inh2 inconclusive
COc1cc(C)c(Cl)cc1S(=O)(=O)N1CCSC1	none
Cc1sc2nc(SCC(=O)C(C)(C)C)n(Cc3ccco3)c(=O)c2c1C	Autofluor counter 22551
Cc1csc(NC(=O)CSc2nnc3ncccn23)n1	Autofluor counter 22164
CCOc1ccc(-n2c(SCC(=O)N3CCC(C(=O)O)CC3)nc3ccccc3c2=O)cc1	none
FC(F)(F)c1cccc(CON=C2CCN(c3ncc(C(F)(F)F)cc3Cl)CC2)c1	Autofluor counter 19810
Cc1cc(C)c2nc3sc(C(=O)N4CCOCC4)c(N)c3cc2c1	none
CCC1=Nc2ccc(Br)cc2C(c2ccccc2)N1CC(=O)OC (centres undefined)	none
O=C(NCc1ccco1)C1Cc2ccccc2CN1S(=O)(=O)c1ccccc1F (centres undefined)	Autofluor counter 23284
O=C(Nc1ccccc1)Nc1nc2ncccn2c1-c1ccc(F)cc1	none (no result: SARS 3CLpro inh, Autofluor counter, BoNT F protease, Anthrax LF inh2, BoNT-A LC inh2)
CCN(CC)CCN(C(=O)C1=COCCO1)c1nc2c(OC)ccc(OC)c2s1	none
